Shown are actives, neighbours in structure and some others; about 2.9% of the full set was active somewhere.
GLP-1R inv ag – GLP-1 receptor (human) inverse agonism; P43220; Potency, µM (doses to about 38.3 µM), without a hit: at the highest dose activity change, negative = inhibition, actives largely listed as inhibitors; 410,000 tested, 1.6% active; AID 624417; HEK293 GLP-1R CRE-luciferase, luminescence, 24 h; GLP-1R form is constitutively active; also: potency is read from the fitted curve at half-maximal effect; % is scaled to controls: 0 for no effect and ±100 for the full control effect; nearly all actives have a fitted effect of over 55% in size
Target sequence (P43220 whole entry, looked up): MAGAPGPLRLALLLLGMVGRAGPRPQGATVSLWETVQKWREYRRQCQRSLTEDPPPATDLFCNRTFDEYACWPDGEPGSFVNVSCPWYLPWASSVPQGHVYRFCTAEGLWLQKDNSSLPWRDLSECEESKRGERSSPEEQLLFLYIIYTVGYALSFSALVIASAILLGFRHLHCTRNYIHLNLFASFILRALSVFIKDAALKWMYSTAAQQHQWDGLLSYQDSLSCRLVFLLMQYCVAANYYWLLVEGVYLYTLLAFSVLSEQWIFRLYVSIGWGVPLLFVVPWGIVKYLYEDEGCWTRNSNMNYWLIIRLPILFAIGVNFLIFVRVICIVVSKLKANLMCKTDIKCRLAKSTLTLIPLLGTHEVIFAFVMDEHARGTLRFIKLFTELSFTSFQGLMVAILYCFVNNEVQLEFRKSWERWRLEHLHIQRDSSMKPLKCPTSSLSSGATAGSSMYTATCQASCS
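HEK293 cells stably co-expressing constitutively active GLP-1R and a cAMP-responsive luciferase reporter were seeded in DMEM with 10% Nu serum, given compounds after 12 h, and incubated 24 h at 37 deg C. Luminescence was then read.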
GLP-1R agonist – agonists of human GLP-1 receptor; Potency, µM (doses to about 45.6 µM), without a hit: top-dose activation, actives largely listed as activators; AID 624172; P43220; HEK293 GLP-1R CRE-luciferase, luminescence, 4-6 h; cells express a hypersensitive GLP-1R form; 380,000 tested, 0.007% active; also: potency is read from the fitted curve at half-maximal effect; % of control where 0% means no effect
LDHA block – LDHA (human) enzyme inhibition | P00338 | purified LDHA, NADH/diaphorase-resazurin fluorescence; active compounds read low | activity change, % (values are at about 110 or 230 µM) | 480,000 tested, 0.15% active | AID 1347041; in the data active = activity change below about -30%; inconclusive = mostly about -25% to -30%;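 also: plate controls were DMSO wells for no effect and wells without enzyme for full effect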
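Resorufin fluorescence (ex540/em590), read at 0 and 20 min after diaphorase/resazurin addition, reports the NADH left after a 5 min room-temperature reaction of 2 nM human LDH5 with 0.06 mM NADH and 0.2 mM pyruvate.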
p53 reactivator – restores transcriptional activity of mutant p53; 320,000 tested, 0.063% active; H1299 p53-A138V BP100-luciferase reporter, luminescence, 24 h; Potency, µM (titrated, usually from 92.2 µM), for the others: top-dose activity change, positive = activation, usual class: activators; also: potency is read from the fitted curve at half-maximal effect; % of control where 0% means no effect; nearly all actives have a fitted effect of over 45% in size
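H1299 (p53-null), stable ts p53-A138V + BP100-Luc; 1000 cells/well, Opti-MEM/10% FBS; cpd 4 pt, 1:5; 24 h, 37 deg C, 5% CO2; detection reagent 10 min RT; luminescence.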
ClpP mod – qHTS Assay for Activators of ClpP | ATP-dependent Clp protease proteolytic subunit (Bacillus subtilis (strain 168)), P80244 | purified B. subtilis ClpP, FRET peptide cleavage, 20 min | Potency, µM (highest dose often 57.5 µM), for inactives: at the highest dose activity change, negative = active | 340,000 tested, 1.9% active | AID 651965, 2013; active = well fitted falling curve with a large enough effect; inconclusive = small, poorly fitted or top-dose-only effect; inactive = no such curve, though single readings can be large or run the other way; also: potency is read from the fitted curve at half-maximal effect; the source files actives as falling curves though it sought activators and does not explain the sign; nearly all actives have a fitted effect of over 65% in size
Target sequence (P80244 whole entry, looked up): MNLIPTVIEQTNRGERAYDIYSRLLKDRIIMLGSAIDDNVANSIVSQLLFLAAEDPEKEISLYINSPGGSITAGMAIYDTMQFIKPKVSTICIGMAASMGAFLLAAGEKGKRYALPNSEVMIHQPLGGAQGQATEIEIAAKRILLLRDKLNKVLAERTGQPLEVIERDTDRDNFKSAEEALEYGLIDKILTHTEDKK
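Buffer: 100 mM Tris/HCl pH8, 100 mM KCl, 0.05% low protease BSA, 2.5% glycerol, 0.01% Tween-20. ClpP 10 microg/mL final; 20 min RT; delta FRET normalized to ADEP and DMSO controls.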
GLP1R cytotox – cytotoxic in the GLP-1 receptor inverse agonist counter-screen. HEK293 cAMP-luciferase reporter cells, luminescence, 24 h. Potency, µM (top dose mostly 38.3 µM), for the others: top-dose activity change, negative = inhibition, usual class: inhibitors. 410,000 tested, 0.13% active. AID 624418;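 also: loss of luciferase light is scored as toxicity; potency is read from the fitted curve at half-maximal effect; % is scaled to controls: 0 for no effect and ±100 for the full control effect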
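Cells in DMEM/10% Nu serum/1% pen-strep, 1536-well format. Pre-incubated 12 h, dosed with 23 nL compound, incubated a further 24 h. Luciferase detection, 12 min at room temp, luminescence.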
ClpP inh valid – validation of B. subtilis ClpP protease hits (inhibitors) | shares compounds with ClpP mod | purified B. subtilis ClpP, FRET-FV substrate cleavage, 20 min | Potency, µM (doses to about 57.5 µM), for the others: top-dose activity change, negative = inhibition, usual class: inhibitors | 470 tested, 40% active | AID 743245; also: potency is read from the fitted curve at half-maximal effect; % is scaled to controls: 0 for no effect and ±100 for the full control effect; nearly all actives have a fitted effect of over 70% in size
* marks the source's active call; other numbers are inactive results; ? = inconclusive; nt = not tested or not shown; [ ] = another dose, or the depositor's remark. Unless noted, calls follow the shape of the dose curve; as a rule, active = well fitted curve in the direction sought with a large enough effect; inconclusive = small, poorly fitted or top-dose-only effect, or another doubt; inactive = no such curve, though single readings can be large; an effect the other way counts as inactive or inconclusive.

SMILES	GLP-1R inv ag	GLP-1R agonist	LDHA block	p53 reactivator	ClpP mod	GLP1R cytotox	ClpP inh valid
Cc1ccc(Cn2cccc(NC(=O)NC3CCCCC3)c2=O)cc1	?	4.3%	3.7	9.3%	?	-4.3%	nt
Clc1ccc(-c2cc3ccccc3nc2N2CCCC2)cc1	?	-2.1%	-2.1	20.2%	?	-20.4%	nt
COc1ccc2cc3cc(C(=O)Nc4ccccc4C)oc3nc2c1	0.0%	1.6%	-3.7	nt	38.7%	1.9%	15.3µM*
CC(C)(C)OC(=O)C[C@@H]1C/C=C\C[C@H](CC(=O)N(CCO)Cc2ccccc2)C(=O)NC[C@H](c2ccccc2)OC1=O	0.8%	0.4%	-2.0	2.9%	-0.5%	2.0%	nt
Cc1cccc(C)c1-n1nnnc1SCC(=O)N(C)c1ccccc1C(=O)NCc1ccco1	nt	nt	5.0	nt	nt	nt	nt
CCN(CC)C(=O)C(Sc1nncn1-c1ccccc1F)c1ccccc1 (configuration not stated)	nt	nt	0.3	nt	nt	nt	nt
COc1ccccc1NC(=O)c1ccc(CN2C(=O)C(C)=C(c3ccc(C)c(C)c3)S2(=O)=O)cc1	-23.3%	nt	3.5	nt	-5.3%	-0.8%	nt
Cc1cc(=O)oc2c(C)c(OC(=O)c3ccco3)ccc12	-2.3%	-14.5%	-2.0	nt	31.5%	1.8%	6.8%
COc1ccc(NC(C)=O)cc1CP(=O)(c1ccccc1)c1ccccc1	-0.6%	4.7%	-1.0	-2.3%	-0.9%	1.4%	nt
Cc1ccc(NC(=O)Cn2c(=O)n(CCC(C)C)c(=O)c3cccnc32)cc1C	-17.1%	nt	-6.7	nt	70.9%	-3.2%	4.5%
COc1ccc(NC(=O)C2=C(C)Nc3nc(SCc4ccc(C)cc4C)nn3C2c2cccc(OC)c2OC)cc1 (configuration not stated)	3.5%	nt	-11.0	nt	80.5%	6.2%	-19.1%
COc1ccc(NS(=O)(=O)c2ccc(C)c(C(=O)NNC(=O)c3ccccc3O)c2)cc1	?	-12.1%	3.3	-6.3%	71.7%	?	0.3%
Cc1ccc(C)c(OCCCC(=O)NC2CCCCC2)c1	?	9.2%	0.6	nt	3.16µM*	0.1%	0.4%
CCOc1ccccc1NC(=O)CCS(=O)(=O)c1cccs1	-8.4%	9.2%	-3.4	-2.5%	nt	6.2%	nt
[O-][n+]1ccccc1SCC1CCCCC1	nt	nt	1.1	nt	nt	nt	nt
CCC(Sc1nncn1C)C(=O)Nc1cc(C)on1 (configuration not stated)	2.7%	7.2%	-3.6	-0.8%	nt	2.7%	nt
O=C(NC1CCCCC1)c1ccc2c(c1)sc1nc(-c3ccc(F)cc3)cn12	0.7%	nt	-12.3	nt	10µM*	-4.2%	-8.3%
CCC(=O)n1nc(-c2ccccc2)nc1NCc1ccccc1	0.0%	16.9%	-1.7	?	37.9%	2.6%	6.2%
Cc1cccn2cc(-c3ccc(S(=O)(=O)N4CCOCC4)cc3)nc12	0.0%	0.3%	-7.8	1.1%	3.16µM*	-10.0%	3.85µM*
CCOc1ccccc1CN1CCN(CC2CC2)CC1CCO (configuration not stated)	7.8%	4.7%	-2.3	nt	nt	-2.8%	nt
COc1ccc(NC(=O)C(c2cc3ccccc3o2)n2c(=O)c(-c3cc4ccccc4[nH]3)nc3ccccc32)cc1 (configuration not stated)	?	nt	-7.0	nt	33.5%	459.4%	-1.5%
CC(=O)Nc1ccc2nc(-c3ccccc3)cn2c1	-19.1%	-10.7%	-5.4	?	3.55µM*	-2.2%	21.7µM*
COc1cc2c(cc1OC)C(COc1ccc3c(C)cc(=O)oc3c1)N(C(=O)c1ccccc1F)CC2 (configuration not stated)	7.5%	nt	-1.3	nt	91.4%	4.7%	?
COc1ccc(CCNC(=O)c2c(O)c3cc(OC)c(OC)cc3[nH]c2=O)cc1OC	-0.1%	-4.7%	3.0	nt	-8.9%	-19.0%	nt
CCCN1CCN(CCCNC(=O)Cn2nc(C)n3c(cc4c(OC)cccc43)c2=O)CC1	8.8%	nt	1.6	nt	4.47µM*	-5.4%	3.85µM*
SMILES	GLP-1R inv ag	GLP-1R agonist	LDHA block	p53 reactivator	ClpP mod	GLP1R cytotox	ClpP inh valid
CC(=O)Nc1ccc(-c2cc(-c3ccc(NC(C)=O)cc3)nc(-c3ccccc3)n2)cc1	-15.6%	-1.6%	-11.1	-0.2%	7.94µM*	5.9%	24.3µM*
COc1ccc(CCNC(=O)CCCNC(=O)Cn2cnc3sc(C)c(C)c3c2=O)cc1OC	-10.9%	11.3%	-2.0	0.1%	0.0%	-12.0%	nt
Fc1ccc2nc(Nc3nc4c(F)cc(F)cc4s3)sc2c1	-20.8%	1.0%	-0.8	15.9%	8.91µM*	-27.6%	?
CCCCCC(=O)NC(Nc1ccc(S(N)(=O)=O)cc1)C(Cl)(Cl)Cl (configuration not stated)	-23.0%	-9.0%	-4.4	7.9%	-1.9%	7.9%	nt
Cc1cccc(CC(=O)Nc2ccc(C(=O)N3CCCCC3)cc2)c1	?	2.2%	-3.8	-0.1%	3.16µM*	-10.1%	-0.2%
O=C1Nc2ccc(F)cc2C12Nc1ccccc1-c1nnc(SCc3ccccc3F)nc1O2 (configuration not stated)	-5.6%	-1.2%	10.1	12.8%	39.9%	-6.6%	10.1%
CC(NS(=O)(=O)c1c(Cl)cc(Br)cc1Cl)C(=O)N1CCCCC1 (configuration not stated)	nt	nt	7.0	nt	nt	nt	nt
Cc1onc(-c2ccccc2)c1C(=O)Nc1ccncc1	10.5%	8.0%	-12.2	-11.3%	-3.4%	19.6%	nt
CCn1cc(CNC(=O)c2cc(-c3ccc(C)c(C)c3)nc3ccccc23)c(C)n1	3.1%	nt	1.3	nt	?	-0.8%	nt
O=C(NC1CCCCC1)C(c1ccccc1)N(C(=O)c1cccs1)c1ccc2c(c1)OCO2 (configuration not stated)	-0.1%	3.4%	3.5	-1.9%	0.9%	6.3%	nt
CC(Nc1nc(N2CCN(S(C)(=O)=O)CC2)nc2ccccc12)c1ccccc1 (configuration not stated)	-20.6%	1.9%	3.4	-5.2%	3.98µM*	?	24.3µM*
CC(C)CCNc1ncnc2c1nnn2Cc1ccccc1Cl	15.0%	0.7%	-6.2	-4.9%	10µM*	-9.7%	-2.4%
COc1ccc(-n2c(=O)c3c(c4cc(OC)ccc4n3C)n(Cc3cccc(OC)c3)c2=O)cc1	4.7%	0.0%	-2.7	nt	2.51µM*	7.6%	21.7µM*
COc1ccc([N+](=O)[O-])cc1NC(=O)Cc1ccc(Cl)cc1	?	-3.3%	-8.7	-8.9%	-1.2%	-13.9%	nt
COc1ccc(-c2coc3cc(OC(C)=O)c(OC)cc3c2=O)cc1	27.2%	3.3%	3.8	?	34.5%	-6.6%	-5.9%
O=C(NCCCN1CCCC1=O)C1CCN(S(=O)(=O)N2CCOCC2)CC1	?	-7.5%	-5.9	4.6%	10µM*	?	-0.4%
COc1ccc(NC(=O)c2cc(C)nc3c2c(C)nn3-c2cccc(Cl)c2C)c(OC)c1	32.9%	nt	-3.1	nt	-3.9%	9.7%	nt
